Experimental findings from PubChem BioAssay (Tox21) are described below.

Records with an inconclusive call do not appear. A number with no mark means an inactive call. Active and inactive are the calls of the source. Calls follow the shape of the dose curve; as a rule, active = well fitted cell-killing curve with a large enough effect in the repeat runs; inconclusive = weak or mixed curves, or effect the other way; inactive = flat fitted curve, though single readings scatter.
% is scaled to controls: 0 for no effect and ±100 for the full control effect; potency is read from the fitted curve at half-maximal effect.

This experiment can be described thus: cAMP Responsive Elements (CRE) small molecule antagonists, cell-based qHTS assay: qHTS cell viability counter screen (AID 2060913). Also: nearly all actives have a fitted effect of over 40% in size. Conditions: CRE-bla HEK293T viability, CellTiter-Glo luminescence, 5 h; series mostly up to 92.4 µM; viability change, negative = cytotoxic: at the top concentration. In outline:
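Cytotoxicity read in the same wells as the CRE-bla HEK293T antagonist assay: after 3 h compound with 0.25 uM NKH477 final and 2 h beta-lactamase substrate, CellTiter-Glo luminescence measured.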
With `O=S1OCC2C(CO1)C1(Cl)C(Cl)=C(Cl)C2(Cl)C1(Cl)Cl` (stereo not given), the Potency was 61.1 µM (active).

With `N#CC(CCc1ccc(Cl)cc1)(Cn1cncn1)c1ccccc1` (stereo not given), the “viability change, negative = cytotoxic” value was -21.3%.

Take `Cc1c(COC(=O)[C@@H]2[C@H](/C=C(\Cl)C(F)(F)F)C2(C)C)cccc1-c1ccccc1`: the Potency entry is “inactive”.

On to `O=C(O)C(F)(F)C(F)(F)C(F)(F)C(F)(F)C(F)(F)F`, for which the “viability change, negative = cytotoxic” value is -3.22%.

For `NCCc1ccc(O)cc1`, the Potency result is “inactive”.

Turning to `COC(=O)N(C(=O)N1CO[C@@]2(C(=O)OC)Cc3cc(Cl)ccc3C2=N1)c1ccc(OC(F)(F)F)cc1`, the “viability change, negative = cytotoxic” value is -16.1%.

In the case of `[Cl][Sn]([c]1ccccc1)([c]1ccccc1)[c]1ccccc1`, the Potency was 2.59 µM (active).

`O=c1n(Cl)c(=O)n(Cl)c(=O)n1Cl`: the Potency entry was “inactive”.

In the case of `CC(C)=CCN1CC[C@@]2(C)c3cc(O)ccc3C[C@@H]1[C@@H]2C`, the “viability change, negative = cytotoxic” value was -7.83%.

`C[N+](C)(C)Cc1ccccc1`: the Potency entry is “inactive”.

For the molecule `c1nc[nH]n1`, the Potency entry was “inactive”.

Regarding `Nc1ccc(Cl)cc1`, the Potency entry is “inactive”.

As for `C[C@]12CC[C@@H]3c4ccc(OC(=O)N(CCCl)CCCl)cc4CC[C@H]3[C@@H]1CC[C@@H]2O`, the “viability change, negative = cytotoxic” value was -0.486% [at 42.5 µM].

`CCCCCCCCCBr`: the “viability change, negative = cytotoxic” value was -0.586%.

For `O=C1c2ccccc2C(=O)C1C(=O)C(c1ccccc1)c1ccccc1`, the “viability change, negative = cytotoxic” value is 0.388% [at 42.5 µM].

Take `CCOP(=S)(OCC)SCSc1cc(Cl)ccc1Cl`: the “viability change, negative = cytotoxic” value is 3.25%.

Consider `CCCOC(=O)c1cncn1C(C)c1ccccc1` (stereo not given), for which the “viability change, negative = cytotoxic” value was 6.35% [at 42.5 µM].

Take `OC(Cn1cncn1)(c1ccc(F)cc1)c1ccccc1F` (stereo not given): the “viability change, negative = cytotoxic” value was -7.51%.

Consider `C[N+](C)(C)CCOC(=O)C(O)(c1ccccc1)c1ccccc1`, for which the “viability change, negative = cytotoxic” value is 1.98% [at 42.5 µM].

Regarding `CCOP(=O)(SC(C)CC)N1CCSC1=O` (stereo not given), the “viability change, negative = cytotoxic” value was 2.5%.

Regarding `C=CC(=O)OCCO`, the Potency result was “inactive”.

For the molecule `C[C@@H]1O[C@@H](O[C@H]2C[C@@H](O)[C@]3(CO)[C@H]4[C@H](O)C[C@]5(C)[C@@H](C6=CC(=O)OC6)CC[C@]5(O)[C@@H]4CC[C@]3(O)C2)[C@H](O)[C@H](O)[C@H]1O`, the Potency is 0.073 µM (active).

`O=C(OC1CCCCC1)c1ccccc1C(=O)OC1CCCCC1`: the “viability change, negative = cytotoxic” value was -17%.

As to `CSC1=N[C@@](C)(c2ccccc2)C(=O)N1Nc1ccccc1`, the “viability change, negative = cytotoxic” value is -11.8%.

On to `O=CCCl`, for which the “viability change, negative = cytotoxic” value was -0.645%.

For the molecule `O=C(Cl)OCc1ccccc1`, the “viability change, negative = cytotoxic” value is 3.66%.

Turning to `C=CC(=O)OCCCCOC(=O)C=C`, the “viability change, negative = cytotoxic” value is 4.19%.

Take `CC1(C)CC(=O)CC(C)(C)N1[O]`: the “viability change, negative = cytotoxic” value was 1.6%.

Regarding `Cc1ccccc1N`, the Potency entry is “inactive”.

As to `CN1CCC(O)(c2ccc(F)cc2)C(C(=O)c2ccc(F)cc2)C1` (stereo not given), the “viability change, negative = cytotoxic” value was -3.68% [at 42.5 µM].

`CCNS(=O)(=O)C(F)(F)C(F)(F)C(F)(F)C(F)(F)C(F)(F)C(F)(F)C(F)(F)C(F)(F)F`: the “viability change, negative = cytotoxic” value was 8.62%.

With `CCOC(=O)c1ccccc1S(=O)(=O)NC(=O)Nc1nc(Cl)cc(OC)n1`, the “viability change, negative = cytotoxic” value is 17.9%.

Consider `COc1nn(CSP(=S)(OC)OC)c(=O)s1`, for which the “viability change, negative = cytotoxic” value is -10.4%.

`CC(C)[C@@H](Nc1ccc(C(F)(F)F)cc1Cl)C(=O)OC(C#N)c1cccc(Oc2ccccc2)c1` (stereo not given in full): the “viability change, negative = cytotoxic” value was -7.1%.

On to `CSc1ccc(C(=O)C(C)(C)N2CCOCC2)cc1`, for which the “viability change, negative = cytotoxic” value was -11.8%.

Consider `C#CCOC(C(=O)OCCN(C)C)(c1ccccc1)c1ccccc1`, for which the “viability change, negative = cytotoxic” value is 4% [at 42.5 µM].

Regarding `N#CNC#N`, the “viability change, negative = cytotoxic” value was -17.1%.

As to `CCCCCCCCP(=O)(O)O`, the “viability change, negative = cytotoxic” value is -1.7%.

As to `ClC(Br)Br`, the “viability change, negative = cytotoxic” value is 8.47%.

In the case of `CNC(=O)Oc1cc(C)c(N(C)C)c(C)c1`, the “viability change, negative = cytotoxic” value was 2.06%.
